Measurements from PubChem BioAssay (NCI).
This is part of a sample that, as a whole, favours compounds with a hit. Of some 79,000 tested, about 15% had one in any assay. Calls of active or inactive are those of the source. Rule as the data show it: active = growth inhibition above about 70%; inactive = the rest.

Assays:
[1] = NCI Yeast Anticancer Drug Screen. Data for the rad52 strain (AID 147);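 also: 0% = growth of vehicle-treated control cultures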; settings: S. cerevisiae rad52 mutant growth inhibition, active compounds read high
Outline: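 Yeast strain carrying a DNA damage repair alteration was exposed to test compounds. Growth inhibition was measured relative to vehicle-treated controls.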

[2] = NCI Yeast Anticancer Drug Screen. Data for the wt1 strain (AID 149);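 also: 0% = growth of vehicle-treated wt1 cultures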; settings: S. cerevisiae wt1 strain (SPY 50644) growth inhibition, active compounds read high
Outline: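 Yeast wt1 strain exposed to compounds; growth inhibition measured relative to vehicle-treated controls.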

[3] = NCI Yeast Anticancer Drug Screen. Data for the rad50EPP+ strain (AID 151);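 also: 0% = growth of vehicle-treated control cultures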; settings: S. cerevisiae rad50 mutant strain, active compounds read high
Outline: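 Yeast strain carrying rad50 alteration (rad50EPP+) exposed to compounds; growth inhibition measured relative to vehicle-treated controls.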

[4] = NCI Yeast Anticancer Drug Screen. Data for the rad50 strain (AID 155);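 also: 0% = growth of vehicle-only cultures of the same strain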; settings: S. cerevisiae rad50 strain growth inhibition, active compounds read high
Outline: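 Yeast carrying a defined DNA repair defect were exposed to test compounds, and growth was compared with vehicle-treated controls to give percent inhibition.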

[5] = NCI Yeast Anticancer Drug Screen. Data for the mec2-1 strain (AID 157); settings: S. cerevisiae mec2-1 strain, active compounds read high
Outline: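 mec2-1 yeast strain, carrying an alteration in DNA damage repair or cell cycle control, was exposed to compounds; growth inhibition was measured relative to vehicle-treated controls.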

[6] = NCI Yeast Anticancer Drug Screen. Data for the rad14 strain (AID 159);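 also: 0% = growth of vehicle-treated control cultures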; settings: S. cerevisiae rad14 strain growth inhibition, active compounds read high
Outline: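 Yeast cells carrying a defined DNA-repair defect were exposed to compounds, and growth inhibition was calculated relative to vehicle-treated control cultures.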

[7] = NCI Yeast Anticancer Drug Screen. Data for the sgs1 mgt1 strain (AID 161);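 also: 0% = growth of cultures given vehicle only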; settings: S. cerevisiae sgs1 mgt1 strain, active compounds read high
Outline: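 Yeast cells carrying a defined DNA-repair defect were exposed to test compounds. Growth inhibition was measured relative to vehicle-treated controls.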

[8] = NCI Yeast Anticancer Drug Screen. Data for the CLN2oe strain (AID 163);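 also: 0% = growth of vehicle-only control cultures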; settings: S. cerevisiae CLN2oe strain, active compounds read high
Outline: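 Yeast cells carrying a defined cell-cycle control alteration were exposed to test compounds. Growth inhibition was scored against vehicle-treated control cultures.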

[9] = NCI Yeast Anticancer Drug Screen. Data for the cln2 rad14 strain (AID 165);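 also: 0% = growth equal to vehicle treated cultures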; settings: S. cerevisiae cln2 rad14 strain, active compounds read high
Outline: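 Yeast carrying cln2 and rad14 alterations (cell cycle control and DNA damage repair) were exposed to compounds. Growth inhibition was measured against vehicle-treated controls.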

[10] = NCI Yeast Anticancer Drug Screen. Data for the bub3 strain (AID 167); settings: S. cerevisiae bub3 mutant strain, active compounds read high
Outline: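 Compounds were applied to a genetically altered yeast strain carrying a cell-cycle control defect. Growth inhibition was scored against vehicle-treated controls.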

[11] = NCI Yeast Anticancer Drug Screen. Data for the wt2 strain (AID 169);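 also: 0% = growth of vehicle-treated yeast cultures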; settings: S. cerevisiae wt2 strain growth inhibition, active compounds read high
Outline: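 Yeast cells were exposed to test compounds, and growth inhibition was measured relative to vehicle-treated controls.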

[12] = NCI Yeast Anticancer Drug Screen. Data for the sgs1 strain (AID 173);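 also: 0% = growth of vehicle-only control cultures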; settings: S. cerevisiae sgs1 mutant, active compounds read high
Outline: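 Yeast mutant strains carrying defined defects in DNA damage repair or cell cycle control were exposed to test compounds. Growth inhibition was scored against vehicle-treated controls.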

[13] = NCI Yeast Anticancer Drug Screen. Data for the mlh1 rad18 strain (AID 175); settings: S. cerevisiae mlh1 rad18 strain growth inhibition, active compounds read high
Outline: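 Growth inhibition of the yeast strain was measured after compound exposure and expressed relative to vehicle-treated controls. The strain carries defined defects in DNA damage repair.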

[14] = NCI Yeast Anticancer Drug Screen. Data for the rad18 strain (AID 177); settings: S. cerevisiae rad18 mutant growth inhibition, active compounds read high
Outline: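 Yeast carrying a defined DNA damage repair alteration were exposed to compounds. Growth inhibition was expressed relative to vehicle-treated controls.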

[15] = NCI Yeast Anticancer Drug Screen. Data for the mlh1 strain (AID 171);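 also: 0% = growth of vehicle-treated control cultures of the same strain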; settings: S. cerevisiae mlh1 strain growth inhibition, active compounds read high
Outline: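 Yeast carrying a defined genetic alteration in DNA damage repair or cell cycle control were exposed to test compounds. Growth inhibition was measured relative to vehicle-treated controls.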

[16] = at 5.0 µM (retest, dose inferred, filed as 0.5)
[17] = at 50.0 µM (retest, dose inferred, filed as 5.0)

Measured: growth inhibition

O=c1ssc2ncccc12
inactive: [1]; at 1.2 µM 3% | [1]; at 3.7 µM 15% | [2]; at 1.2 µM 2% | [2]; at 3.7 µM -2% | [2]; at 11.0 µM 11% | [2]; at 33.0 µM 47% | [3]; at 1.2 µM -5% | [3]; at 3.7 µM 6% | [3]; at 11.0 µM 45% | [4]; at 1.2 µM 15% | [4]; at 3.7 µM 49% | [4]; [16] 24% | [5]; at 1.2 µM 3% | [5]; at 3.7 µM 6% | [5]; [16] 14% | [5]; at 11.0 µM 29% | [6]; at 1.2 µM 7% | [6]; at 3.7 µM 14% | [6]; at 11.0 µM 49% | [7]; [16] 31% | [8]; at 1.2 µM -7% | [8]; at 3.7 µM 6% | [8]; at 11.0 µM 45% | [9]; [16] 21% | [9]; at 50.0 µM 49.6% | [10]; at 1.2 µM 2% | [10]; at 3.7 µM 4% | [10]; [16] 23% | [10]; at 11.0 µM 36% | [11]; at 1.2 µM -6% | [11]; at 3.7 µM -4% | [11]; at 11.0 µM 15% | [11]; at 33.0 µM 57% | [12]; at 1.2 µM 4% | [12]; at 3.7 µM 12% | [13]; [16] 56% | [14]; at 1.2 µM 7% | [14]; at 3.7 µM 27%
active: [1]; at 11.0 µM 71% | [1]; at 33.0 µM 95% | [1]; at 100.0 µM 99% | [2]; at 100.0 µM 97% | [3]; at 33.0 µM 86% | [3]; at 100.0 µM 97% | [4]; at 11.0 µM 82% | [4]; at 33.0 µM 97% | [4]; [17] 99% | [4]; at 50.0 µM 97.1% | [4]; at 100.0 µM 99% | [5]; at 33.0 µM 83% | [5]; [17] 96% | [5]; at 50.0 µM 91.2% | [5]; at 100.0 µM 97% | [6]; at 33.0 µM 97% | [6]; at 100.0 µM 99% | [7]; [17] 96% | [7]; at 50.0 µM 93.2% | [8]; at 33.0 µM 85% | [8]; at 100.0 µM 97% | [9]; [17] 90% | [10]; at 33.0 µM 87% | [10]; [17] 97% | [10]; at 50.0 µM 93.2% | [10]; at 100.0 µM 98% | [11]; at 100.0 µM 98% | [12]; at 11.0 µM 72% | [12]; at 33.0 µM 96% | [12]; at 100.0 µM 99% | [13]; [17] 98% | [13]; at 50.0 µM 96.7% | [14]; at 11.0 µM 74% | [14]; at 33.0 µM 97% | [14]; at 100.0 µM 99%

[N-]=[N+]=NC1=C(c2ccccn2)C(=O)c2cccc3cccc1c23
active: [1]; at 100.0 µM 75% | [3]; at 33.0 µM 74% | [3]; at 100.0 µM 93% | [4]; [17] 71% | [4]; at 100.0 µM 71% | [7]; at 50.0 µM 71.4% | [8]; at 100.0 µM 74% | [14]; at 100.0 µM 85%
inactive: [1]; at 1.2 µM 2% | [1]; at 3.7 µM 4% | [1]; at 11.0 µM 24% | [1]; at 33.0 µM 50% | [2]; at 1.2 µM 2% | [2]; at 3.7 µM 4% | [2]; at 11.0 µM 5% | [2]; at 33.0 µM 14% | [2]; at 100.0 µM 34% | [3]; at 1.2 µM 9% | [3]; at 3.7 µM 16% | [3]; at 11.0 µM 31% | [4]; at 1.2 µM 2% | [4]; at 3.7 µM 3% | [4]; [16] 7% | [4]; at 11.0 µM 5% | [4]; at 33.0 µM 53% | [4]; at 50.0 µM 67.2% | [5]; at 1.2 µM 5% | [5]; at 3.7 µM 7% | [5]; [16] -5% | [5]; at 11.0 µM 14% | [5]; at 33.0 µM 37% | [5]; [17] 40% | [5]; at 50.0 µM 63.8% | [5]; at 100.0 µM 61% | [6]; at 1.2 µM 2% | [6]; at 3.7 µM 5% | [6]; at 11.0 µM 11% | [6]; at 33.0 µM 26% | [6]; at 100.0 µM 63% | [7]; [16] -7% | [7]; [17] 28% | [8]; at 1.2 µM -3% | [8]; at 3.7 µM 1% | [8]; at 11.0 µM 5% | [8]; at 33.0 µM 35% | [9]; [16] 38% | [9]; [17] 31% | [9]; at 50.0 µM 67% | [10]; at 1.2 µM -1% | [10]; at 3.7 µM 4% | [10]; [16] -11% | [10]; at 11.0 µM 18% | [10]; at 33.0 µM 24% | [10]; [17] 59% | [10]; at 50.0 µM 69.6% | [10]; at 100.0 µM 61% | [11]; at 1.2 µM -1% | [11]; at 3.7 µM -1% | [11]; at 11.0 µM 5% | [11]; at 33.0 µM 26% | [11]; at 100.0 µM 63% | [15]; at 1.2 µM 4% | [15]; at 3.7 µM -2% | [15]; at 11.0 µM 7% | [15]; at 33.0 µM 19% | [15]; at 100.0 µM 42% | [12]; at 1.2 µM -2% | [12]; at 3.7 µM 1% | [12]; at 11.0 µM 6% | [12]; at 33.0 µM 37% | [12]; at 100.0 µM 67% | [13]; [16] 4% | [13]; [17] 52% | [13]; at 50.0 µM 59% | [14]; at 1.2 µM 0% | [14]; at 3.7 µM 6% | [14]; at 11.0 µM 12% | [14]; at 33.0 µM 58%

O=C1Nc2ccccc2/C1=C/COc1ccccc1
active: [1]; at 33.0 µM 90% | [1]; at 100.0 µM 98% | [2]; at 100.0 µM 97% | [3]; at 11.0 µM 92% | [3]; at 33.0 µM 97% | [3]; at 100.0 µM 98% | [4]; at 33.0 µM 71% | [4]; [17] 99% | [4]; at 50.0 µM 99.5% | [4]; at 100.0 µM 98% | [5]; at 33.0 µM 97% | [5]; [17] 99% | [5]; at 50.0 µM 99.5% | [5]; at 100.0 µM 99% | [6]; at 33.0 µM 97% | [6]; at 100.0 µM 99% | [7]; [17] 99% | [7]; at 50.0 µM 99.6% | [8]; at 100.0 µM 98% | [9]; [17] 99% | [9]; at 50.0 µM 98.2% | [10]; at 33.0 µM 96% | [10]; [17] 99% | [10]; at 50.0 µM 99.8% | [10]; at 100.0 µM 98% | [15]; at 33.0 µM 89% | [15]; at 100.0 µM 99% | [12]; at 33.0 µM 98% | [12]; at 100.0 µM 99% | [13]; [17] 99% | [13]; at 50.0 µM 99.5% | [14]; at 33.0 µM 81% | [14]; at 100.0 µM 98%
inactive: [1]; at 1.2 µM 1% | [1]; at 3.7 µM 8% | [1]; at 11.0 µM 27% | [2]; at 1.2 µM -1% | [2]; at 3.7 µM -1% | [2]; at 11.0 µM 9% | [2]; at 33.0 µM 62% | [3]; at 1.2 µM 21% | [3]; at 3.7 µM 58% | [4]; at 1.2 µM 2% | [4]; at 3.7 µM 4% | [4]; [16] 28% | [4]; at 11.0 µM 20% | [5]; at 1.2 µM -2% | [5]; at 3.7 µM 6% | [5]; [16] 13% | [5]; at 11.0 µM 23% | [6]; at 1.2 µM 0% | [6]; at 3.7 µM 5% | [6]; at 11.0 µM 20% | [7]; [16] 26% | [8]; at 1.2 µM 0% | [8]; at 3.7 µM 2% | [8]; at 11.0 µM 15% | [8]; at 33.0 µM 39% | [9]; [16] 7% | [10]; at 1.2 µM -3% | [10]; at 3.7 µM 0% | [10]; [16] 2% | [10]; at 11.0 µM 13% | [15]; at 1.2 µM -4% | [15]; at 3.7 µM -1% | [15]; at 11.0 µM 17% | [12]; at 1.2 µM 1% | [12]; at 3.7 µM 11% | [12]; at 11.0 µM 45% | [13]; [16] 20% | [14]; at 1.2 µM 0% | [14]; at 3.7 µM 4% | [14]; at 11.0 µM 16%
